Reference: PubChem BioAssay AID1240 (Sanford-Burnham Center for Chemical Genomics, 2008)
Hit rate of the full screen: of about 50,000 compounds, about 800 (1.6%) showed an effect of 50% or more. The entries come from a sample that favours strong results as a whole.

Target: Bcl-2-like protein 10 (Homo sapiens) (UniProt Q9HD36)
Assay: Phenotype converters, Bcl-B/TR3 peptide binding displacement, primary biochemical FP (AID 1240);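 note: 0% = Bcl-B with tracer peptide and DMSO and 100% = tracer peptide lacking Bcl-B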
Settings: GST-Bcl-B / FITC-TR3 peptide fluorescence polarization; stronger effect = higher value; compound at 3.75 mg/L

Chain of Bcl-2-like protein 10 (Homo sapiens) (Q9HD36 whole entry, looked up): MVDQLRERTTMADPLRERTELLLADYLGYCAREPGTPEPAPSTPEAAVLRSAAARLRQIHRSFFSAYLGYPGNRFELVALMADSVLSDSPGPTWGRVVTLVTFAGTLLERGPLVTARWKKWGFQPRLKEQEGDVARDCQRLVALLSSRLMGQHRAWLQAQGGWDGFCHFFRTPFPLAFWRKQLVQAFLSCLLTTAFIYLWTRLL

| SMILES | displacement [%] |
| --- | --- |
| Cc1cc(Cl)ccc1OCC(=O)Nc1nc2ccc(Cl)cc2s1 | -7.8 |
| CCOC(=O)C1=C(O)/C(=C/c2ccc(O)cc2)SC1=Nc1ccc([N+](=O)[O-])cc1 | -9.8 |
| O=C1C(=Cc2ccc(Oc3ccc([N+](=O)[O-])cn3)cc2)C(=O)c2ccccc21 | 4.6 |
| Cc1cc(-n2cc(C=O)c(-c3ccccc3)n2)nc2ccccc12 | 75.4 |
| O=C1N/C(=N\N=C\c2ccccc2O)SC1Cc1ccc(Cl)cc1 (stereo not drawn) | 8.7 |
| O=C(Nc1ccccc1Cl)c1ccc2ccccc2n1 | 1 |
| CCOC(=O)c1c(NC(=O)c2ccc(Cl)cc2Cl)sc(C)c1C | 6.1 |
| CCCCOc1ccc(/C=C2\SC(=S)N(CCC(=O)OC)C2=O)cc1OC | 54.1 |
| COc1ccc(-c2nn(-c3ccccc3)cc2/C=c2\sc3nc(-c4ccc(C)cc4)nn3c2=O)cc1 | 8.3 |
| CC1=C(C(=O)OC2CCCC2)C(c2ccc(Cl)cc2)NC(=O)N1 (stereo not drawn) | 7.3 |
| C=CCn1c(O)c(/C=C2\C=Nc3ccccc32)c(=O)[nH]c1=S | -2.9 |
| Cc1cc(Cl)ccc1OCC(O)CN1C(C)CCCC1C (stereo not drawn) | 0.8 |
| CC(=O)Nc1ccc(S(=O)(=O)Nc2ccccc2Br)cc1 | -2.9 |
| COC(C)(C)c1cc(-c2cccc3ccccc23)nc(N)n1 | 0 |
| Cc1nnc(SCC(=O)Nc2ccc3c(c2)oc2ccccc23)s1 | -8.5 |
| N#C/C(=C\c1cn(CC(=O)Nc2ccccc2)c2ccccc12)C(=O)Nc1ccccc1 | -36.7 |
| O=C(Cn1c2ccccc2c(=O)c2ccccc21)N/N=C/c1cc([N+](=O)[O-])ccc1N1CCCCC1 | -6.8 |
| Cc1cc([N+](=O)[O-])ccc1-c1ccc(C(=O)Nc2ccc(Cl)cc2)o1 | 45.8 |
| CCC1=NN2C(=N)/C(=C/c3ccc(-c4ccc([N+](=O)[O-])cc4Br)o3)C(=O)N=C2S1 | 4 |
| Cc1ccc(/C=C2\SC(=S)N(c3ccc(C)c(C)c3)C2=O)o1 | 14.9 |
| Cc1ccc(-n2cc(/C=c3\sc4nc5cc(C)c(C)cc5n4c3=O)cn2)cc1C | -8.9 |

| SMILES | displacement [%] |
| --- | --- |
| CC(=O)NC1=NC(=O)/C(=C\c2ccccc2F)S1 | 107 |
| CCCOc1cccc(NC(=O)c2c(-c3ccccc3)noc2C)c1 | -5.5 |
| O=C1OC(Nc2ncccn2)(c2ccccc2)c2ccccc21 (stereo not drawn) | -7.3 |
| CCOC(=O)c1c(C)n(C)c2c1cc(O)c1ccccc12 | -0.3 |
| O=C(/C=C/c1ccc(F)cc1)NC(=S)NCc1ccco1 | 18.2 |
| C/C(=N/NC(=O)c1cccnc1)c1cc(O)ccc1O | -12 |
| COc1ccccc1/C=C1\SC(=S)N(C2CCS(=O)(=O)C2)C1=O (stereo not drawn) | 137 |
| COc1cc(NC(=O)c2ccc(-c3ccc(Cl)cc3)o2)ccc1NC(=O)c1ccco1 | -6.5 |
| CC(=O)C12CCCCC1CC1C3CC(C)[C@@]4(O)CC(O)CCC4(C)C3CCC12C (stereo partly drawn) | 0 |
| Cc1cc(Cl)ccc1OCC(=O)Nc1sc(C)c(C)c1C(N)=O | 79.1 |
| C#CCn1cc(/C=C2\C(=O)NC(=O)N(c3ccc(C)cc3)C2=O)c2ccccc21 | 66.4 |
| Cc1ccc(C2=N/C(=C\c3ccccc3)C(=O)O2)cc1 | -7.3 |
| CSc1ccc(/C=N\NC(=O)c2cnccn2)cc1 | 109 |
| O=C1S/C(=C/c2ccc(-c3cccc([N+](=O)[O-])c3)o2)C(=O)N1c1ccccc1 | 111 |
| COc1ccccc1-n1cnc2cc(NC(C)=O)ccc21 | 14.7 |
| CCN1C(=O)c2cccc3c(NC(=O)c4ccc(Cl)s4)ccc1c23 | 11.6 |
| Cc1[nH]c2ccccc2c1/C=C/c1nc2ccccc2c(=O)n1Cc1ccccc1 | -5.8 |
| O=C1S/C(=C\c2ccc(-c3ccccc3[N+](=O)[O-])o2)C(=O)N1c1ccccc1 | 47.7 |
| CC1CN(C(=O)c2cccs2)CC(C)O1 (stereo not drawn) | 3.3 |
| C/C(=N\NC(=O)c1ccccn1)c1ccc(F)cc1 | -18.6 |
| Cn1c(=O)n(C)c2cc(/C=C(\C#N)c3nn(-c4ccccc4)c(N)c3C#N)ccc21 | 92.9 |

| SMILES | displacement [%] |
| --- | --- |
| COc1cc(C(=S)N2CCOCC2)cc(OC)c1OC(=O)c1cccc([N+](=O)[O-])c1 | 70.4 |
| Cc1ccc(C)c(S(=O)(=O)Nc2ccc(Cl)cc2)c1 | 9 |
| O=C(NCc1ccccc1)c1nn2c(c1Cl)NC(c1ccc(Cl)cc1)CC2C(F)(F)F (stereo not drawn) | 1.1 |
| CCOC(=O)NC(NC(=O)OCC)c1cccc([N+](=O)[O-])c1 | -5.1 |
| C=CCC(C)(CC=C)NC(=O)c1ccccc1[N+](=O)[O-] | -6.9 |
| N=C(SC1CC(=O)N(c2ccccc2Cl)C1=O)N1N=C(c2cccs2)CC1c1ccc(Br)cc1 (stereo not drawn) | 1.4 |
| O=c1/c(=C\c2ccc(OCc3ccc([N+](=O)[O-])cc3)cc2)sc2nc3ccccc3n12 | 4.5 |
| COc1ccc(Cl)cc1N=CC1=C(O)CC(C)(C)CC1=O | 3.1 |
| COc1ccc(/C=C/C(=O)c2ccc([N+](=O)[O-])cc2)cc1 | 105 |
| O=C(Nc1ccc(Br)cc1)c1ccccc1C(F)(F)F | 23.2 |
| O=C(COC(=O)C1CC(=O)N(c2ccc(Cl)cc2)C1)c1ccccc1 (stereo not drawn) | 9.1 |
| COc1ccc(C(=O)/C=C/c2ccc(/C=C/C(=O)c3ccc(OC)cc3)cc2)cc1 | 19.1 |
| O=C(C1=C(O)C(=O)N(c2nncs2)C1c1cccc([N+](=O)[O-])c1)c1cccs1 (stereo not drawn) | 7.1 |
| CCn1c2ccccc2c2cc(/C=N/Nc3ccc([N+](=O)[O-])cc3)ccc21 | -7.5 |
| S=c1n(CN2CCOCC2)nnn1-c1ccccc1 | -5.3 |
| CCOC(=O)C1=C(C)N=c2s/c(=C\c3ccc(Br)o3)c(=O)n2C1c1ccc(F)cc1 (stereo not drawn) | 11.2 |
| COc1ccccc1NC(=O)c1c(NC(=O)Cc2ccccc2)sc2c1CCCCC2 | 9.3 |
| Cc1cc(Br)cc2c1NC(=O)C21OCCO1 | -4.3 |
| Cc1ccc(OCC(=O)NN)c(Br)c1 | -6.5 |
| CCOC(=O)c1ccc2c3c(onc13)-c1ccccc1C2=O | 120 |
| O=C(/C=C/c1ccccc1)Nc1ccc(O)c(-c2nc3ccccc3o2)c1 | -3.2 |
